Screening data from PubChem BioAssay.
Hits are enriched below; roughly 3.3% of the tested compounds scored in any of these assays.
HTT prom inh – HTT promoter inhibition; HEK293 HTT promoter firefly luciferase reporter, 24 h; Potency, µM (highest dose often 57.5 µM), usual class: inhibitors; 48,000 compounds, 0.93% hits; further: nearly all actives have a fitted effect of over 50% in size
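HEK293 Fluc reporter, 2,500 cells/well, 24 h pre-culture; cpds up to 57.5 uM final, 24 h 37 degrees C; Dual-Glo, 10 min RT; normalized vehicle = 0%, zero RLU = -100%.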
pS6 MEF inh – reduces mTORC1 signaling in Tsc2 and p53 null MEF cells | Tsc2-/- p53-/- MEF, phospho-rpS6 immunofluorescence/PI, 24 h | 44,000 compounds, 0.78% hits | AID 493208 | Potency, µM (highest dose often 38.3 µM), usual class: inhibitors; further: nearly all actives have a fitted effect of over 50% in size
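Compounds act on Tsc2-/-, p53-/- fibroblasts carrying an empty vector for 24 h before fixation and dual staining for phospho-S6 and DNA (propidium iodide). Values are percentages of cells above a rapamycin-defined pS6/PI threshold.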
HTT-AS act – HTT-AS promoter activation. 48,000 compounds, 0.24% hits. Potency, µM (series often up to 57.5 µM), actives largely listed as activators. HEK293 HTT-AS promoter firefly luciferase reporter, 24 h; response scale: percent change from vehicle, -100% = no light; further: nearly all actives have a fitted effect of over 55% in size
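HEK293 cells carrying firefly luciferase reporters were seeded at 2,500 per well in Opti-MEM and cultured for 24 h. They were then treated with compounds at up to 57.5 uM final for 24 h at 37 degrees C before Dual-Glo luminescence readout.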
PMP22 txn prim – modulates PMP22 transcription in S16 Schwann cells. AID 1508649. S16 Pmp22-F2sN Schwann cells, FLuc/NLuc coincidence luminescence, 24 h. Potency, µM (series often up to 57.5 µM), hits mostly inhibitors. 43,000 compounds, 2% hits; active means clear falling dose curves in both reporters; inconclusive means both reporters move, but less clearly or upward; inactive means either reporter flat; the % is the NLuc reporter signal
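qHTS, 1536-well. Cells seeded, compounds added by pin tool, 24 h 37C. Nano-Glo reagent 1 (lysis/FLuc), 10 min RT, read; Stop&Glo, 10 min RT, read NLuc.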
FH mod – Identification of activators of human fumarate hydratase by quantitative high-throughput screening. Fumarate hydratase, mitochondrial (Homo sapiens), P07954. FH coupled MDH/diaphorase resazurin fluorescence, 15 min. Potency, µM (doses to about 79.9 µM), usual class: inhibitors. 54,000 compounds, 0.22% hits. AID 1347055, 2019; further: the screen sought activators but most active calls are inhibition curves; nearly all actives have a fitted effect of over 45% in size
Target sequence (P07954 whole entry, looked up): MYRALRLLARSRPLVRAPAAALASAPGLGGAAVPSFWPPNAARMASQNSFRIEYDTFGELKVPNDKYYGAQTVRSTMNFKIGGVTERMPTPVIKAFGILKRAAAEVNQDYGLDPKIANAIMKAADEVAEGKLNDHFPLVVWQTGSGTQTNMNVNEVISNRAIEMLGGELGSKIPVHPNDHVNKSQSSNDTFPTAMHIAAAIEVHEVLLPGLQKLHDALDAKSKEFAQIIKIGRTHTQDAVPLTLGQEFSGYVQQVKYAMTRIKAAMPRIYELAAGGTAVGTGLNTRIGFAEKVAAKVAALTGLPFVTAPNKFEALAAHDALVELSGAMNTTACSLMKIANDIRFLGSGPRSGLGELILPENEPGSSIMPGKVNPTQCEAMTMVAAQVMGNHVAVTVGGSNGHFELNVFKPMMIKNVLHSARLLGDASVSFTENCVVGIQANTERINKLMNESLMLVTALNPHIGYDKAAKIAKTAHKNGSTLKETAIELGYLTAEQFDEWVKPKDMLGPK
S16 viability – cytotoxicity in S16 Pmp22-F2sN Schwann cells | S16 Pmp22-F2sN Schwann cells (luciferase reporters placed in the Pmp22 gene) viability, CellTiter-Glo, 24 h | Potency, µM (titrated, usually from 57.5 µM), most hits filed as cytotoxic | 43,000 compounds, 0.48% hits; further: nearly all actives have a fitted effect of over 65% in size
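CellTiter-Glo counter-screen, qHTS, 1536-well. Cells: S16(c9) Pmp22-F2sN, 500-1,000/well in DMEM + 10% FBS. Cpd 23 nL pin transfer, 24 h, 37C/5% CO2. Read: luminescence, CCD imager.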
Of the large screens only hits and unclear results are named; the others gave an inactive call. Unless noted, the call rests on the fitted dose curve; in most records, active means well fitted curve in the direction sought with a large enough effect; inconclusive means small, poorly fitted or top-dose-only effect, or another doubt; inactive means no such curve, though single readings can be large; an effect the other way counts as inactive or inconclusive.

Cc1ccc(NS(=O)(=O)c2cc(-c3cnc(C4CC4)o3)ccc2C)cc1Cl	HTT prom inh inconclusive, pS6 MEF inh inconclusive, PMP22 txn prim inconclusive, FH mod inconclusive, S16 viability 14µM
CC(C)c1ccc(C2Sc3ccccc3NC3=C2C(=O)c2ccccc23)cc1 (centres undefined)	HTT prom inh 13µM, pS6 MEF inh inconclusive, PMP22 txn prim inconclusive, FH mod inconclusive
CCOCc1cc(CN2CCN(c3cccc(Cl)c3)CC2)c(O)c2ncccc12	HTT prom inh inconclusive, pS6 MEF inh 12µM, PMP22 txn prim 5.7µM, FH mod inconclusive, S16 viability inconclusive
Cc1ccc(NC(=O)Cn2c(=O)oc3cc(S(=O)(=O)N4CCCCC4)ccc32)c(Cl)c1	HTT prom inh inconclusive, PMP22 txn prim inconclusive
COc1ccc(CNC(=O)c2nc(S(=O)(=O)Cc3ccccc3)ncc2Cl)cc1	HTT prom inh inconclusive, pS6 MEF inh 21µM, PMP22 txn prim 5.3µM, S16 viability 5.6µM
COc1ccc(CN(C(=O)c2cc3ccccc3oc2=O)C2CCS(=O)(=O)C2)cc1OC (centres undefined)	HTT-AS act 11µM
Cc1cccc(NC(=O)CSc2nc(-c3cccs3)cc(C(F)(F)F)c2C#N)c1	PMP22 txn prim 15µM, S16 viability inconclusive
CCOc1ccc2oc(=O)cc(CN3CCN(c4ccccc4)CC3)c2c1	PMP22 txn prim inconclusive
COc1ccc(N(Cc2ccccc2)C(=O)c2nc(S(C)(=O)=O)ncc2Cl)cc1	HTT prom inh inconclusive, pS6 MEF inh 2.1µM, PMP22 txn prim 1.8µM, S16 viability 4.5µM
CCOc1ccc(S(=O)(=O)NCCc2sc3nc(-c4ccc(C)cc4)nn3c2C)cc1	HTT prom inh inconclusive, PMP22 txn prim inconclusive, S16 viability 20µM
COC(=O)c1c(SC)nc2ccccc2c1OCc1ccc(C)cc1C	HTT prom inh inconclusive, FH mod 35µM
O=S(=O)(NCC(c1cccs1)S(=O)(=O)c1ccccc1)c1ccc(F)c(C(F)(F)F)c1 (centres undefined)	HTT prom inh inconclusive, PMP22 txn prim inconclusive, S16 viability 20µM
O=C(CN1C(=O)C2(CCCC2)NCC1c1cc(F)cc(F)c1)Nc1ccc2c(c1)CC1(C2)C(=O)Nc2ncccc21 (centres undefined)	none (no result: HTT prom inh, pS6 MEF inh, HTT-AS act, PMP22 txn prim, S16 viability)
O=C(C1CC1)N1CCc2cc(Br)cc(S(=O)(=O)Nc3ccc(F)c(F)c3)c21	HTT prom inh inconclusive, PMP22 txn prim inconclusive, FH mod 28µM, S16 viability inconclusive
CCCCNC(=O)c1ccc(-c2nc(CS(=O)(=O)c3ccc(C)cc3)c(C)o2)cc1	HTT prom inh inconclusive, PMP22 txn prim inconclusive
COc1ccc(-c2noc(CN3CCN(c4cccc(Cl)c4)CC3)n2)cc1	FH mod inconclusive
O=S(=O)(c1cccc(Cl)c1)n1c(/C=C/c2ccccc2Cl)nc2ccccc21	HTT-AS act inconclusive, PMP22 txn prim inconclusive, S16 viability 13µM
COC(=O)C1=CO[C@@H](O[C@@H]2O[C@H](CO)[C@@H](O)[C@H](O)[C@H]2O)[C@@H]2C(CO)=CC[C@]12O	none (no result: HTT prom inh, pS6 MEF inh, HTT-AS act, PMP22 txn prim, S16 viability)
COc1ccc(/C=C(\C#N)c2nc3ccccc3n2C)c(OC)c1	HTT-AS act 3.5µM, FH mod inconclusive, S16 viability inconclusive
CNC(=O)[C@H]1O[C@@H](n2cnc3c(NCc4cccc(I)c4)ncnc32)[C@H](O)C1O (some centres undefined)	none (no result: HTT prom inh, pS6 MEF inh, HTT-AS act, PMP22 txn prim, S16 viability)
O=C(NCc1ccccc1)c1nc(S(=O)(=O)Cc2ccccc2)ncc1Cl	HTT prom inh inconclusive, pS6 MEF inh 16µM, PMP22 txn prim 6.5µM, S16 viability 8.9µM
O=C1NC(Nc2ccccc2)=N/C1=C\c1ccc2c(c1)OCO2	none (no result: HTT prom inh, pS6 MEF inh, HTT-AS act, PMP22 txn prim, S16 viability)
O=S(=O)(c1ccc(Br)cc1)c1nnn2c1nc(Nc1cccc(C(F)(F)F)c1)c1sccc12	PMP22 txn prim inconclusive
NC(=O)c1cnc(N[C@@H]2CCCC[C@H]2N)nc1Nc1cccc(-n2nccn2)c1	none (no result: HTT prom inh, pS6 MEF inh, HTT-AS act, PMP22 txn prim, S16 viability)
CS(=O)(=O)c1ncc(Cl)c(C(=O)N(Cc2ccc(Cl)cc2)Cc2ccco2)n1	HTT prom inh inconclusive, pS6 MEF inh 1.8µM, PMP22 txn prim inconclusive, S16 viability 4.5µM
CSc1ccc(/C=C/c2nc3ccccc3n2S(=O)(=O)c2cccc(Cl)c2)cc1	HTT prom inh inconclusive, PMP22 txn prim inconclusive, S16 viability inconclusive
Cc1noc(C)c1-c1cc(O)cc(C(O)c2ccccc2)c1 (centres undefined)	none (no result: HTT prom inh, pS6 MEF inh, HTT-AS act, PMP22 txn prim, S16 viability)
CCOc1ccc(CNS(=O)(=O)c2cc(-c3cc(C)no3)ccc2C)cc1OC	none
CC(=O)c1ccc(N2CCN(S(=O)(=O)c3cc(-c4noc(C)n4)ccc3C)CC2)cc1	none
Cc1cc(N2CCN([C@@H]3CN[C@H](C(=O)N4CCSC4)C3)CC2)n(-c2ccccc2)n1	none (no result: HTT prom inh, pS6 MEF inh, HTT-AS act, PMP22 txn prim, S16 viability)
O=C(Nc1nnc2n1CCS2)c1cc(C(F)(F)F)cc(C(F)(F)F)c1	PMP22 txn prim 8.9µM, FH mod inconclusive, S16 viability inconclusive
Cc1ccc(-c2nc3scc(CCNS(=O)(=O)c4ccc(Oc5ccccc5)cc4)n3n2)cc1	HTT prom inh 20µM, PMP22 txn prim inconclusive
CCCc1ccc(OCC(=O)N(Cc2nc(-c3cccnc3)no2)C(C)C)cc1	none (no result: HTT prom inh, pS6 MEF inh, HTT-AS act, PMP22 txn prim, S16 viability)
O=S(=O)(NCC(c1cccs1)S(=O)(=O)c1ccccc1)c1ccc(F)cc1 (centres undefined)	PMP22 txn prim inconclusive, S16 viability 20µM
COc1ccc(CN(C(=O)c2cc3ccccc3oc2=O)C2CCS(=O)(=O)C2)cc1 (centres undefined)	HTT-AS act inconclusive
CC(=O)c1cccc(NS(=O)(=O)c2cc(-c3cnc(C4CC4)o3)ccc2C)c1	HTT prom inh inconclusive, PMP22 txn prim 17µM, S16 viability inconclusive
Cn1c(SCc2ccccc2F)nc2c([nH]c3ccccc32)c1=O	none
Cc1cc(S(=O)(=O)C(CNC(=O)COc2ccccc2)c2cccs2)ccc1F (centres undefined)	none
CC1CC(=O)C2=C(O1)OC1(C)CCC3C(C)(C)C=CC(=O)C3(C)C1C2 (centres undefined)	none (no result: HTT prom inh, pS6 MEF inh, HTT-AS act, PMP22 txn prim, S16 viability)
O=C1c2ccccc2-[n+]2ccc3c([nH]c4ccccc43)c21	HTT prom inh inconclusive, FH mod 6.9µM (no result: pS6 MEF inh, PMP22 txn prim, S16 viability)
Cc1ccc(C)c(NC(=O)Cn2c(=O)n(CCC(=O)NCc3ccc4c(c3)OCO4)c(=O)c3ccccc32)c1	none
CCc1ccc(C2Sc3ccccc3NC3=C2C(=O)c2ccccc23)cc1 (centres undefined)	HTT prom inh inconclusive, PMP22 txn prim inconclusive, FH mod inconclusive
CCN(C(=O)C1CCN(S(=O)(=O)c2cc(Br)cc3c2N(C(C)=O)CC3)CC1)c1cccc(C)c1	PMP22 txn prim 8.9µM, S16 viability inconclusive
